M1 ag – activates human CHRM1 receptor. actives 0.33% (n = 360,000). CHO-K1 hM1, Fluo-8 calcium fluorescence, agonist mode; 0% DMSO, 100% acetylcholine EC100. activation, % at 3 µM;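 active means activation above the run's mean compound activation plus 3 SD, cut at about 16% in these data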;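 further: peak over basal fluorescence ratio within a 140 s kinetic read after compound addition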
Target sequence (P11229 whole entry, looked up): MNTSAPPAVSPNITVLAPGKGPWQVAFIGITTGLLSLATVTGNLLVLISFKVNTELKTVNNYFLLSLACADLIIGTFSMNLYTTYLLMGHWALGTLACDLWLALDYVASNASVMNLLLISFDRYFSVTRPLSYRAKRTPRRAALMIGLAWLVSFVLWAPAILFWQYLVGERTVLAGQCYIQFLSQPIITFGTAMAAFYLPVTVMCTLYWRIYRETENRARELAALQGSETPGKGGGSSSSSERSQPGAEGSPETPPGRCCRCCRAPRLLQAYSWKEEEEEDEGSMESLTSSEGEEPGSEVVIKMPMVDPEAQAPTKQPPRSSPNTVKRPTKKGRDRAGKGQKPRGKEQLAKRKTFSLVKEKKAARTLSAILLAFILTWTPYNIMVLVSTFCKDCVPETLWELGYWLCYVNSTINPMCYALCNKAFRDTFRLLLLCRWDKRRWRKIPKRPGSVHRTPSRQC
M1 ag parental – M1 agonist counterscreen hit in parental CHO-K1 cells; AID 602248; actives 0.48% (n = 360,000); Fluo-8 calcium fluorescence; scaled to maximal ATP response, vehicle zero; activation, % at 3 µM; in the data active means activation above about 15%;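 further: untransfected CHO-K1 host cells lacking M1 receptor as counterscreen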
CHRM1 PAM – potentiates human M1 receptor response to acetylcholine; actives 0.088% (n = 360,000); P11229; AID 588819; activation, % at 3 µM; CHO-K1 hM1, Fluo-8 calcium fluorescence, ACh EC20; 0% = ACh EC20, 100% = maximal ACh; in the data active means activation above about 19%, passing the limit was not always enough
CHO-K1 Ca PAM – counter-screen for M1 PAMs: effect in parental CHO-K1 cells | activation, % at 3 µM | AID 602247 | actives 0.02% (n = 360,000) | ATP EC20, Fluo-8 calcium fluorescence; 0% at ATP EC20, 100% at ATP max;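 active means activation above the run cutoff, the mean activation of all test compounds plus 3 SD, cut at about 40% in these data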;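 further: peak over basal fluorescence ratio in a 140 s read after ATP addition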
CHRM1 antagonist – human CHRM1 antagonism; P11229; CHO-K1 hM1, Fluo-8 calcium fluorescence, ACh EC80 antagonist; inhibition, % at 3 µM; actives 1.3% (n = 360,000); AID 588852;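 active means percent inhibition above its own plate's cutoff, namely the mean of that plate's compound wells plus 3 SD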;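 further: peak over basal fluorescence ratio during 140 s after agonist addition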
CHO-K1 Ca antag – nonselective inhibitor or artifact in parental CHO-K1 cells; ATP-induced calcium, Fluo-8 fluorescence; inhibition, % at 3 µM; actives 0.6% (n = 360,000);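 active means inhibition above a per-plate cutoff, the plate's mean sample inhibition plus 3 SD, cut at about 24% in these data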
Hits are given with their value; – = inactive. Most compounds without a hit are left out; they make up all but 2.3% or so of the library.

SMILES	M1 ag	M1 ag parental	CHRM1 PAM	CHO-K1 Ca PAM	CHRM1 antagonist	CHO-K1 Ca antag
COc1cc(-c2nc3ccccn3c2/N=C/c2ccccc2)ccc1O	26.6	–	–	–	–	–
CCOc1cc(CNn2cnnc2)cc(Br)c1OCC(=O)NC1CCCCC1	–	–	–	–	–	28.6
CCOc1cc(-c2nc3ccccn3c2NCC2CCCO2)ccc1O (centres undefined)	–	–	–	–	23.7	–
CCn1ccnc1CN(C)C(=O)CCc1nnc(CCC2CCCCC2)o1	–	–	–	–	–	–
Cc1nn(Cc2ccccc2)c(Cl)c1/C=C/C(=O)OCC(=O)NC(C)C(C)C (centres undefined)	–	–	–	–	–	–
O=S(=O)(NC1=NCCCCC1)c1cc(F)ccc1F	–	–	–	–	–	–
CC1=C(C(=O)c2ccccc2)C(c2cccc([N+](=O)[O-])c2)NC(=S)N1 (centres undefined)	–	–	–	–	–	–
Cc1ccc(NC(=O)C2CCCO2)c(Br)c1 (centres undefined)	–	–	–	–	–	–
CN(Cc1cn(C)nc1-c1ccc(Oc2ccccc2)cc1)Cc1cnc2ccccn12	–	–	–	–	24	–
COc1ccc(Nc2nc(N)nc(CSC(=S)N3CCCCC3)n2)cc1	–	–	–	–	–	–
CC(=O)c1ccc(NC(=O)COC(=O)c2c3c(nc4ccccc24)/C(=C\c2cccs2)CCC3)cc1	–	–	–	–	–	–
CCOC(=O)C1CCN(CCCSc2ccc(Cl)cc2)CC1	–	–	–	–	28	–
Fc1ccccc1CNc1ncnc2sccc12	–	–	–	–	–	–
N#Cc1nc(-c2ccccc2Cl)oc1NCC1CCCO1 (centres undefined)	–	–	–	–	–	24.8
Fc1ccc(-n2nnc(-c3cccnc3)n2)cc1	–	–	–	–	–	–
OC(c1ccc(F)c(F)c1)c1nc(-c2cccc(F)c2)cs1 (centres undefined)	–	–	–	–	–	–
O=C(COC(=O)Cc1ccsc1)NC(c1ccccc1)c1ccccc1	–	–	–	–	–	–
CC[N+](C)(C)c1cccc(O)c1	16	–	–	–	–	–
O=Cc1ccc(N2CCCC2)c([N+](=O)[O-])c1	–	–	–	–	–	–
CCn1nnnc1NCc1c(OC)ccc2ccccc12	–	–	–	–	–	–
COc1ccc(CCN2CC(C(=O)NCc3cn(C)nc3C)CCC2=O)cc1 (centres undefined)	–	–	–	–	–	–
COc1ccc(CN2CCCC(C(=O)c3ccc(Cl)cc3)C2)cc1Cn1cccn1 (centres undefined)	–	–	–	–	58	–
CN1/C(=C\C=N\O)C(C)(C)c2ccccc21	–	–	–	–	–	–
CCC1CCCCN1CCCNC(=O)CCCOc1cc(=O)n(C)c2ccccc12 (centres undefined)	–	–	–	–	49	–
Nc1nonc1-n1nnc(C(=O)N/N=C/c2cccnc2)c1CSc1ccc(Cl)cc1	–	16	–	–	–	–
SMILES	M1 ag	M1 ag parental	CHRM1 PAM	CHO-K1 Ca PAM	CHRM1 antagonist	CHO-K1 Ca antag
Cc1ccccc1NC(=O)CNC(=O)c1ccc(C(F)(F)F)cc1	–	–	–	–	–	–
CCC(=O)c1ccc(N2CCN(C(=O)c3cccs3)CC2)c(F)c1	–	–	–	–	–	25.5
COc1ccc(Nc2nc(Cl)c(C=O)s2)cc1	–	–	–	–	36.7	–
Cc1ccc(C2C(C#N)=C(N)SC(N)=C2C#N)cc1	–	–	–	–	–	–
Cc1noc(C)c1-c1ccc(C(=O)NC2CCCCC2)c2occc12	–	–	–	–	–	–
CCN(CC)S(=O)(=O)c1cccc(NC(=O)/C=C/c2cccc([N+](=O)[O-])c2)c1	–	16	–	–	–	–
COc1ccc(/C=C/C(=O)NCCCN2CCCC2)cc1	–	–	–	–	41	–
O=C(Nc1nc(-c2cc(F)ccc2F)cs1)c1cccc(N2C(=O)CCC2=O)c1	–	–	–	–	–	32
O=S(=O)(c1cc(F)ccc1F)N1CCC2(CC1)OCCN2S(=O)(=O)c1cccs1	–	–	–	–	–	–
CCN=C1SC(CC(=O)Nc2ccc(C(F)(F)F)cc2)C(=O)N1CC (centres undefined)	–	–	–	–	33.2	–
CCN(CC)c1ccc(NC(=O)CSc2nc3ccccc3c(=O)n2-c2cc(S(=O)(=O)N(C)C)ccc2C)cc1	–	–	–	–	–	24.1
CCN(CC)c1ccc2cc(C(C)=O)c(=O)oc2c1	–	–	–	–	–	–
O=C(NCC1CCCO1)C(C(=O)c1ccc(F)cc1)n1ccccc1=O (centres undefined)	–	–	–	–	–	31
CC(CCc1ccc(O)cc1)N(C)CCc1ccccc1 (centres undefined)	–	–	–	–	55.9	–
CCN(CC)CCC(=O)N1c2ccccc2Sc2ccc(Cl)cc21	–	–	–	–	100	–
CCOC(=O)CNC(=O)CNC(=O)c1nn(-c2ccc(OC)c(OC)c2)c(=O)c2ccccc12	–	–	–	–	–	–
O=C(NC1CCCC1)C(c1ccccc1F)N(C(=O)Cc1cccs1)c1ccc2c(c1)OCCO2 (centres undefined)	–	23.9	–	–	–	–
O=C(N/N=C/c1cccs1)c1ccc2nc[nH]c2c1	–	–	–	–	35.4	–
CCOC(=O)c1ccc(N2Cc3ccccc3C2=N)cc1	–	–	–	–	70	–
CC1CCCC(C)N1CC(O)COc1ccc(Cl)cc1 (centres undefined)	–	–	–	–	–	–
N#Cc1cn(CCOC(=O)c2cccc(C(F)(F)F)c2)c(=O)[nH]c1=O	–	–	–	–	–	37.1
Cn1nc(C(F)(F)F)c(-c2cccc(C(F)(F)F)c2)c1NC(=O)c1ccco1	–	–	–	–	–	–
O=C(NCC(c1ccco1)N1CCCCC1)C(c1ccccc1)c1ccccc1 (centres undefined)	–	–	–	–	78	–
COc1ccc(NS(=O)(=O)c2ccc(C(=O)N3CCN(c4ccc(F)cc4)CC3)cc2)cc1	–	16.3	–	–	–	–
O=C(CCN1C(=O)/C(=C/c2ccccc2F)SC1=S)NCCCN1CCOCC1	–	18.6	–	–	–	–
